Measured values published in PubChem BioAssay AID1159580 (chemical genetic matrix, 2015).
Where “and” joins values, the source holds several entries; their conditions need not be identical. Equal entries are not always repeated. Out of some 5,500 compounds screened, about 2,000 (36%) were called active. Another 18% or so got no clear call; they are omitted. Rule as the data show it: active = normalized growth mostly below about 0.91 (no sharp cut-off); inconclusive = no clear call, values can overlap the other calls; inactive = mostly above about 0.92. The list shows a part of the results.

Experiment: chemical genetic growth profiling, strain panel (AID 1159580);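 also: tested at 20 µM; growth read once vehicle control cultures reached saturation at 30 °C; 1 = growth at the plate median or of vehicle wells; lower values mean less growth of the strain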
Conditions: S. cerevisiae deletion strains, growth OD

Measured: normalized growth

Nc1nc(/C(=C/CC(=O)O)C(=O)N[C@@H]2C(=O)N3C(C(=O)O)=CCS[C@H]23)cs1
inactive: locus YAL013W, strain DEP1, active compounds read low 0.991 | locus YAL021C, strain ccr4, active compounds read low 1.01 | locus YAL026C, strain drs2, active compounds read low 1.01 | locus YAL030W, strain snc1, active compounds read low 1.02 | locus YBL061C, strain skt5, active compounds read low 1 | locus YBR009C, strain hhf1, active compounds read low 1.02 | locus YBR021W, strain FUR4, active compounds read low 0.982 | locus YBR023C, strain chs3, active compounds read low 1.01 | locus YBR171W, strain sec66, active compounds read low 1.04 | locus YBR229C, strain ROT2, active compounds read low 0.971 | locus YBR231C, strain swc5, active compounds read low 1.01 | locus YBR279W, strain paf1, active compounds read low 1 | locus YCL011C, strain gbp2, active compounds read low 1 | locus YCL016C, strain dcc1, active compounds read low 0.99 | locus YCL029C, strain bik1, active compounds read low 0.988 | locus YCL061C, strain MRC1, active compounds read low 1.01 | locus YCL069W, strain vba3, active compounds read low 1 | locus YCR088W, strain abp1, active compounds read low 1.01 | locus YDL005C, strain med2, active compounds read low 1.01 | locus YDL035C, strain GPR1, active compounds read low 1.01 | locus YDL040C, strain nat1, active compounds read low 0.997 | locus YDL074C, strain BRE1, active compounds read low 1.02 | locus YDL101C, strain DUN1, active compounds read low 0.989 | locus YDL134C, strain PPH21, active compounds read low 0.988 | locus YDL185W, strain tfp1, active compounds read low 0.99 | locus YDL192W, strain arf1, active compounds read low 0.983 | locus YDR001C, strain nth1, active compounds read low 1.02 | locus YDR069C, strain doa4, active compounds read low 1.01 | locus YDR101C, strain arx1, active compounds read low 0.99 | locus YDR137W, strain rgp1, active compounds read low 1.01 | locus YDR150W, strain NUM1, active compounds read low 0.998 | locus YDR159W, strain sac3, active compounds read low 1.02 | locus YDR162C, strain NBP2, active compounds read low 1 | locus YDR195W, strain ref2 1.01 | locus YDR297W, strain sur2, active compounds read low 1.01 | locus YDR318W, strain mcm21, active compounds read low 0.996 | locus YDR334W, strain swr1, active compounds read low 0.993 | locus YDR335W, strain msn5, active compounds read low 1.01 | locus YDR388W, active compounds read low 0.992 | locus YDR392W, strain spt3, active compounds read low 1.01 | locus YDR502C, strain sam2, active compounds read low 0.992 | locus YEL003W, strain gim4, active compounds read low 1.01 | locus YEL037C, strain rad23, active compounds read low 1 | locus YEL061C, strain CIN8 (second series), active compounds read low 1 | locus YEL061C, strain CIN8, active compounds read low 0.995 | locus YER015W, strain faa2, active compounds read low 1 | locus YER016W, strain bim1, active compounds read low 0.998 | locus YER110C, active compounds read low 0.978 | locus YER111C, strain swi4, active compounds read low 1.01 | locus YER155C, strain BEM2 (second series), active compounds read low 1.03 | locus YER155C, strain BEM2, active compounds read low 1.04 | locus YER167W, strain BCK2, active compounds read low 0.985 | locus YFR010W, strain ubp6, active compounds read low 1 | locus YGL078C, strain dbp3, active compounds read low 0.995 | locus YGL086W, strain mad1, active compounds read low 0.991 | locus YGL167C, strain pmr1, active compounds read low 1 | locus YGL173C, strain kem1, active compounds read low 1.02 | locus YGL227W, strain vid30, active compounds read low 1.01 | locus YGL240W, strain doc1, active compounds read low 1.01 | locus YGL248W, strain PDE1, active compounds read low 0.978 | locus YGL253W, strain hxk2, active compounds read low 1 | locus YGR078C, strain PAC10, active compounds read low 1.03 | locus YGR135W, strain pre9, active compounds read low 0.991 | locus YGR229C, strain SMI1, active compounds read low 0.935 | locus YGR252W, strain gcn5, active compounds read low 1.04 | locus YHR013C, strain ard1, active compounds read low 0.997 | locus YHR027C, strain rpn1, active compounds read low 1.01 | locus YHR030C, strain SLT2, active compounds read low 0.99 and 0.989 | locus YHR079C, strain IRE1 (second series), active compounds read low 0.998 | locus YHR079C, strain IRE1, active compounds read low 0.974 | locus YHR094C, strain hxt1, active compounds read low 0.99 | locus YHR129C, strain ARP1, active compounds read low 0.989 | locus YHR142W, strain chs7, active compounds read low 1.02 | locus YHR200W, strain rpn10, active compounds read low 0.992 | locus YIL066C, strain RNR3, active compounds read low 0.993 | locus YIL073C, strain SPO22, active compounds read low 1.03 | locus YIL125W, strain kgd1, active compounds read low 0.994 | locus YIR030C, strain dcg1, active compounds read low 0.987 | locus YJL092W, strain hpr5, active compounds read low 1 | locus YJL095W, strain BCK1 (second series), active compounds read low 1.01 | locus YJL095W, strain BCK1, active compounds read low 0.997 and 1.01 | locus YJL115W, strain asf1, active compounds read low 1.03 | locus YJL129C, strain trk1, active compounds read low 1.01 | locus YJL134W, strain LCB3, active compounds read low 0.993 | locus YJL154C, strain vps35, active compounds read low 1.01 | locus YJL164C, strain tpk1, active compounds read low 0.988 | locus YJL166W, strain qcr8, active compounds read low 1.02 | locus YJL168C, strain set2, active compounds read low 0.99 | locus YJL187C, strain SWE1 (second series), active compounds read low 0.989 | locus YJL187C, strain SWE1, active compounds read low 1.01 | locus YJR043C, strain POL32, active compounds read low 0.981 | locus YJR066W, strain TOR1, active compounds read low 0.949
